From PubChem BioAssay (NCATS)
Results filed as inconclusive are left out. Active and inactive are the calls of the source. Calls come from the whole dose curve; as a rule, active = well fitted inhibition curve with a large enough effect; inconclusive = small, poorly fitted or top-dose-only effect; inactive = flat fitted curve, though single readings scatter.

Legend:
Experiment in all cases: qHTS profiling for inhibitors of Plasmodium falciparum proliferation (AID 504749); note: nearly all actives have a fitted effect of over 60% in size
Settings in all cases: P. falciparum in erythrocytes, SYBR Green DNA, 72 h; series mostly up to 12.8 µM
7G8 = test system: 7G8
Summary of the method: (§1)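 SYBR Green fluorescence of parasite DNA, read after lysis and overnight dark incubation, measured growth over 72 h in erythrocyte culture at 0.3% parasitemia and 2.5% hematocrit. Data normalised to DMSO and 0.29 uM artemisinin, with plate-drift correction.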

AA1029 = test system: AA1029
Summary of the method: as §1

CP185 = test system: CP185
Summary of the method: as §1

CP192 = test system: CP192
Summary of the method: as §1

CP211 = test system: CP211
Summary of the method: as §1

CP215 = test system: CP215
Summary of the method: as §1

CP237 = test system: CP237
Summary of the method: as §1

CP260 = test system: CP260
Summary of the method: as §1

CP265 = test system: CP265
Summary of the method: as §1

CP268 = test system: CP268
Summary of the method: as §1

CP269 = test system: CP269
Summary of the method: as §1

CP325 = test system: CP325
Summary of the method: as §1

DIV30 = test system: DIV30
Summary of the method: as §1

Dd2 = test system: Dd2
Summary of the method: as §1

ECU = test system: ECU
Summary of the method: as §1

HB3 = test system: HB3
Summary of the method: as §1

ICS = test system: ICS
Summary of the method: as §1

PC26 = test system: PC26
Summary of the method: as §1

TAB113 = test system: TAB113
Summary of the method: as §1

TAB165 = test system: TAB165
Summary of the method: as §1

Measured: Potency
Potency is the fitted concentration of half-maximal effect.

CN[C@H]1[C@H](O)[C@@H](O[C@@H]2[C@H](O)[C@@H](O[C@H]3OC(CN)=CC[C@H]3N)[C@@H](N)C[C@H]2N)OC[C@@]1(C)O
inactive: all assays above

CC(C)(C)NC[C@H](O)COc1cccc2c1C[C@@H](O)[C@@H](O)C2
inactive: all assays above

Cc1ccc2c(c1)c1c3n2CCN[C@H]3CCC1
inactive: CP185 | CP192 | CP211 | CP215 | CP260 | CP268 | CP269 | CP325 | HB3 | TAB113
active: 7G8 6.31 µM | CP237 12.6 µM

CC[C@](C)(CN(C)C)OC(=O)c1ccccc1
active: Dd2 5.01 µM
not listed: CP237
inactive: all other assays above

Cc1ncc([N+](=O)[O-])n1C[C@H](O)CCl
inactive: all assays above

CCN1CCC[C@@H](OC(=O)C(c2ccccc2)c2ccccc2)C1
inactive: CP192 | CP211 | CP260 | CP268 | CP269 | ECU | HB3 | TAB113
active: CP237 1.78 µM

CN[C@H]1[C@@H](O)[C@@H](NC)[C@@H]2O[C@@]3(O)C(=O)C[C@@H](C)O[C@H]3O[C@H]2[C@H]1O
inactive: all assays above

CCCCC[C@H](O)/C=C\[C@@H]1[C@H](O)CC(=O)[C@@H]1CCCCCCC(=O)O
active: ICS 3.55 µM
not listed: 7G8 | CP268 | HB3
inactive: all other assays above

CC(=O)O[C@H]1C[C@@]2(C)[C@H](C[C@@H](O)[C@H]3[C@@]4(C)CC[C@@H](O)[C@@H](C)[C@H]4CC[C@@]32C)C1=C(CCC=C(C)C)C(=O)O
not listed: 7G8 | ICS
inactive: all other assays above

CC1=C(C(=O)O)N2C(=O)[C@@H](NC(=O)[C@@H](N)c3ccc(O)cc3)[C@@H]2SC1
not listed: CP211
inactive: all other assays above

O=C(N/N=C\c1ccc([N+](=O)[O-])o1)c1ccc(O)cc1
active: 7G8 0.794 µM | AA1029 3.98 µM | CP185 2.24 µM | CP211 5.73 µM | CP215 4.55 µM | CP237 2.51 µM | CP260 2.51 µM | CP265 3.16 µM | CP268 5.73 µM | CP269 4.55 µM | DIV30 5.1 µM | Dd2 3.55 µM | ECU 1.78 µM | HB3 3.55 µM | ICS 1.41 µM | PC26 5.73 µM | TAB113 3.16 µM | TAB165 3.16 µM

CC1(C)O[C@H]2C[C@@H]3[C@H]4CCC5=CC(=O)CC[C@@]5(C)[C@]4(F)[C@@H](O)C[C@@]3(C)[C@@]2(C(=O)CCl)O1
inactive: ECU
active: 7G8 1.58 µM | AA1029 2.82 µM | CP260 3.16 µM | CP265 3.98 µM | DIV30 5.73 µM | ICS 0.891 µM | PC26 6.42 µM | TAB165 3.16 µM

O=C1O[C@@H]([C@@H](O)CO)[C@@H](O)[C@H]1O
inactive: all assays above

Cc1cccc(C)c1NC(=O)[C@H](C)N
not listed: CP192 | CP211 | CP215 | CP268 | CP269 | CP325 | DIV30 | PC26
inactive: all other assays above

COc1cc2nc(N3CCN(C(=O)[C@@H]4COc5ccccc5O4)CC3)nc(N)c2cc1OC
inactive: CP215 | CP265 | CP268 | CP325
active: 7G8 7.08 µM

C[C@H](N[C@@H](C)COc1ccccc1)[C@H](O)c1ccc(O)cc1
active: CP237 3.55 µM
not listed: Dd2
inactive: all other assays above

Cn1nnnc1SCC1=C(C(=O)O)N2C(=O)[C@@H](NC(=O)[C@@H](O)c3ccccc3)[C@@H]2SC1
not listed: 7G8
inactive: all other assays above

CC(=C(CCOP(=O)(O)O)SC(=O)c1ccccc1)N(C=O)Cc1cnc(C)nc1N
not listed: 7G8
inactive: all other assays above

COc1cc2nc(N3CCN(C(=O)[C@@H]4CCCO4)CC3)nc(N)c2cc1OC
inactive: all assays above

CC[N+](CC)(CC)CC[C@](O)(c1ccccc1)C1CCCCC1
not listed: CP260 | HB3 | ICS | PC26
inactive: all other assays above

C[C@@H]1O[C@H](O[C@@H]2\C=C/C=C\C=C/C=C\C[C@H](C)OC(=O)/C=C\[C@H]3O[C@@H]3C[C@H](O)C[C@]3(O)C[C@@H](O)[C@@H](C(=O)O)[C@H](C2)O3)[C@@H](O)[C@H](N)[C@@H]1O (stereo in doubt)
not listed: CP268
inactive: all other assays above

C1CCN2C[C@@H]3C[C@@H](CN4CCCC[C@H]34)[C@H]2C1
not listed: CP215
inactive: all other assays above

CC(=O)OCC(=O)[C@@]1(O)[C@H](C)C[C@@H]2[C@H]3CCC4=CC(=O)C=C[C@]4(C)[C@]3(F)[C@@H](O)C[C@@]21C
inactive: all assays above

C[C@@]12CC[C@H]3[C@@H](CCC4=CC(=O)CC[C@]43C)[C@H]1CC[C@H]2C(=O)CO
active: ICS 3.55 µM
not listed: ECU | TAB113 | TAB165
inactive: all other assays above

C=C1c2c(Cl)ccc(O)c2C(O)=C2C(=O)[C@@]3(O)C(O)=C(C(N)=O)C(=O)[C@@H](N(C)C)[C@@H]3[C@@H](O)[C@H]12
active: 7G8 3.16 µM | Dd2 2.24 µM
inactive: CP185 | CP192 | CP211 | CP215 | CP265 | CP268 | CP269 | CP325 | DIV30

CO[C@H]1[C@H](O[C@H]2O[C@@H](C)[C@@H](O[C@@H]3C[C@](C)(O)[C@H](O)[C@H](C)O3)[C@@H](N(C)C)[C@@H]2O)[C@@H](CC=O)C[C@@H](C)[C@@H](O[C@H]2CC[C@H](N(C)C)[C@H](C)O2)/C=C\C=C/C[C@@H](C)OC(=O)C[C@H]1O
inactive: CP192 | CP265 | DIV30 | Dd2 | ECU | HB3 | PC26 | TAB165

CO[C@H]1[C@H](O[C@H]2O[C@@H](C)[C@@H](O[C@@H]3C[C@](C)(O)[C@H](OC(=O)CC(C)C)[C@H](C)O3)[C@@H](N(C)C)[C@@H]2O)[C@@H](CC=O)C[C@@H](C)[C@@H](O)/C=C\C=C/C[C@@H](C)OC(=O)C[C@H]1OC(C)=O
active: Dd2 1.41 µM
inactive: TAB113
